SMN2 splice enh = enhancers of SMN2 splice variant expression; HEK293 SMN2-luciferase splicing reporter, luminescence, 30-36 h; Potency, µM (doses to about 46.1 µM), inactives show at the top dose activity change, positive = activation, actives largely listed as activators; 210,000 tested, 2.8% active; note: % of control where 0% means no effect; nearly all actives have a fitted effect of over 55% in size
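HEK293 cells carry an SMN2 […]–luciferase reporter in which exon 7 inclusion puts luciferase in frame. Cells were plated 10-12 h before compound addition, then incubated 30-36 h at 37C. ONE-Glo luminescence was read; sodium butyrate at 4.5 mM final served as control.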
NPC1 promoter act = activators of NPC1 promoter | 320,000 tested, 2.4% active | Huh7 NPC1 promoter luciferase reporter, 24 h | Potency, µM (top dose mostly 9.22 µM), without a hit: at the highest dose activation, usual class: activators; note: % of control where 0% means no effect; nearly all actives have a fitted effect of over 60% in size
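Luciferase expression driven by the NPC1 promoter was measured in stably transfected Huh7 cells after a 24 h compound incubation, using a luciferase reagent and a luminescence read.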
Rab9 promoter act = Rab9 promoter activation; Huh7 Rab9 promoter-luciferase reporter, luminescence, 24 h; Potency, µM (highest dose often 9.22 µM), for the others: top-dose activation, negative = inhibition, actives largely listed as activators; 320,000 tested, 2.8% active; note: % of control where 0% means no effect; nearly all actives have a fitted effect of over 60% in size
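Luciferase signal after 10 min detection reagent at ambient indicates Rab9 promoter upregulation; stably transfected Huh7 cells were treated 24 h with compound in DMSO at 37 °C, 5% CO2.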
FLuc modulator = inhibits or activates purified firefly luciferase, miR-21 counter-screen. P08659. purified FLuc, Km substrates, luminescence inhibition. Potency, µM (doses to about 57.5 µM), for the others: top-dose activity change, negative = inhibition, usual class: inhibitors. 360,000 tested, 6.9% active. AID 588342;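 note: plate controls were vehicle for no effect and reference inhibitor for full effect; nearly all actives have a fitted effect of over 55% in size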
Target sequence (P08659 whole entry, looked up): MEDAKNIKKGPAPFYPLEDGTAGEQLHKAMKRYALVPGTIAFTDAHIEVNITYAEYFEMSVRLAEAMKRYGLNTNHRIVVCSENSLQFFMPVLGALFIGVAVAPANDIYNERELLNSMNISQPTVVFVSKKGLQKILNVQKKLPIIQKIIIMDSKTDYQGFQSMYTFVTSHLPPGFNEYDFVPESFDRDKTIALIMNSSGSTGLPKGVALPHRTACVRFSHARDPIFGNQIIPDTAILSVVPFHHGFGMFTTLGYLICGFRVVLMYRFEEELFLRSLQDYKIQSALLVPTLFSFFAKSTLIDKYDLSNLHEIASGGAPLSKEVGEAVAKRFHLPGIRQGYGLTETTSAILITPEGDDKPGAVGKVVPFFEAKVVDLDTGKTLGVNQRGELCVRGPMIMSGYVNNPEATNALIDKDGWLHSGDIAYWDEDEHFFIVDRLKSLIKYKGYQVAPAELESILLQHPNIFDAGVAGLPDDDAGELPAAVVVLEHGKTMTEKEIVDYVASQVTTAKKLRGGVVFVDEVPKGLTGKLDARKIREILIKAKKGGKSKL
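Biochemical qHTS of compounds, final roughly 60 µM downward over six points, against 10 nM purified firefly luciferase using Km concentrations of substrates (10 uM D-luciferin, 10 uM ATP) in Tris acetate pH 7.5 buffer; luminescence output.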
Luc counter = counter-screen: inhibitors of Kinase-Glo firefly luciferase | 200,000 tested, 0.28% active | Potency, µM (doses to about 38.3 µM), without a hit: at the top dose activity change, negative = inhibition, hits mostly inhibitors | Kinase-Glo luciferase, ATP luminescence, 8 min | Q27757; note: % is set by controls: 0 for no effect and ±100 for the full control effect; nearly all actives have a fitted effect of over 60% in size
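Inhibition of Kinase-Glo luciferase light generation was assessed at 10 uM ATP in pH 7.2 imidazole buffer, with luminescence measured after eight minutes at ambient temperature.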
ELG1 genotoxic = inducers of genotoxicity in HEK293T ELG1-luciferase cells | HEK293T ELG1-luciferase reporter, luminescence, 16 h | Potency, µM (series often up to 46 µM), for inactives: top-dose activity change, positive = activation, most hits filed as activators | 330,000 tested, 1.3% active; note: % of control where 0% means no effect; nearly all actives have a fitted effect of over 60% in size
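After overnight (16 hr) compound treatment at 37 °C, ELG1-luciferase HEK293T cells were lysed with ONE-Glo; luminescence quantified 30 min later at room temperature.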
* hit, by the source's call; [ ] = dose if it differs, or a comment. Most compounds without a hit are left out; they make up all but 7.5% or so of the library. Calls come from the whole dose curve; as a rule, active = well fitted curve in the direction sought with a large enough effect; inconclusive = small, poorly fitted or top-dose-only effect, or another doubt; inactive = no such curve, though single readings can be large; an effect the other way counts as inactive or inconclusive. Potency is the fitted concentration of half-maximal effect.

What do the screens show for `Cc1cc2c(c(=O)n1-c1ccccc1)C1O[C@](c3ccsc3)(Cc3ccccc31)O2`?
NPC1 promoter act: 1%[1.84 µM]; Rab9 promoter act: 0%[1.84 µM]; FLuc modulator: -16%[11.5 µM]

Results for COc1ccc(/C=N/Nc2nc(NCc3ccco3)nc(Nc3ccc(OC)cc3)n2)cc1 ?
SMN2 splice enh: -11%; NPC1 promoter act: -2%; Rab9 promoter act: -7%; FLuc modulator: inconclusive; Luc counter: -1%; ELG1 genotoxic: -6%

How did Cc1cccc(OCC(=O)Nc2ccc(-c3nc4cc(C)ccc4o3)c(O)c2)c1 do in these assays?
SMN2 splice enh: 26%; FLuc modulator: -13%

What do the screens show for `C=CCNC(=O)C1CCN(S(=O)(=O)c2cccs2)CC1`?
NPC1 promoter act: -5%; Rab9 promoter act: -3%; FLuc modulator: 6%; ELG1 genotoxic: 3%

Results for CCOC(=O)C1(CCc2ccccc2)CCN(C(=O)Cc2nonc2C)CC1 ?
SMN2 splice enh: 3%; NPC1 promoter act: -1%; Rab9 promoter act: inconclusive; FLuc modulator: 19µM*; Luc counter: 2%; ELG1 genotoxic: 12%

What do the screens show for `COC(=O)CCn1nnc(-c2cccs2)n1`?
SMN2 splice enh: -7%; NPC1 promoter act: -2%; Rab9 promoter act: -4%; FLuc modulator: -1%; Luc counter: -1%; ELG1 genotoxic: 0%

Results for CCS(=O)(=O)N1CCN(c2nc(-c3ccccc3)cs2)CC1 ?
SMN2 splice enh: 20%; NPC1 promoter act: 21%; Rab9 promoter act: 20%; FLuc modulator: 19µM*; Luc counter: 0%; ELG1 genotoxic: inconclusive

Results for COc1cc(C)ccc1OCc1cc(C(=O)N(Cc2c(C)nn(C)c2C)C2CC2)no1 ?
NPC1 promoter act: inconclusive; Rab9 promoter act: inconclusive; FLuc modulator: 12µM*; ELG1 genotoxic: 14%

What do the screens show for `COc1cc(/C=C2\C(=N)N3N=C(S(C)(=O)=O)SC3=NC2=O)ccc1OC(=O)c1ccco1`?
NPC1 promoter act: 0%; Rab9 promoter act: 2%; FLuc modulator: 19µM*; ELG1 genotoxic: -1%

How did COc1ccc2oc(-c3ccc(C)c(NC(=O)COc4cc(C)cc(C)c4)c3)nc2c1 do in these assays?
SMN2 splice enh: 1%; FLuc modulator: -1%

How did Cc1ccc(N/N=C(\C#N)C(=N)N2CCCCC2)cc1 do in these assays?
NPC1 promoter act: 0.45µM*; Rab9 promoter act: 0.5µM*; FLuc modulator: 5.4µM*; ELG1 genotoxic: inconclusive

How did O=C(CCc1nc2sc3c(c2c(=O)[nH]1)CCCC3)N1CCN(c2ccccc2)CC1 do in these assays?
NPC1 promoter act: 2%; Rab9 promoter act: -1%; FLuc modulator: 0%; ELG1 genotoxic: -3%

How did CC(C)(C)OC(=O)N1CCC(NC(=O)c2nc[nH]c2C(=O)N2CCN(c3ccccc3)CC2)CC1 do in these assays?
ELG1 genotoxic: -1%

Results for O=C(Cc1cccc(F)c1F)NC1CCCN(Cc2ccc(Cl)cc2)C1 (stereo not given) ?
NPC1 promoter act: -6%; Rab9 promoter act: -3%; FLuc modulator: -1%; ELG1 genotoxic: -5%

What do the screens show for `COc1ccc(C(=O)C[n+]2ccc3ccccc3c2C)cc1`?
NPC1 promoter act: inconclusive; Rab9 promoter act: 1µM*; FLuc modulator: -17%; ELG1 genotoxic: 1%

Results for COc1ccccc1NS(=O)(=O)c1cccc(C(=O)N2CCCC2)c1 ?
ELG1 genotoxic: -1%

Results for COc1ccccc1-c1cc(C(=O)NC2CCCC2)no1 ?
NPC1 promoter act: inconclusive; Rab9 promoter act: inconclusive; FLuc modulator: 19µM*; ELG1 genotoxic: inconclusive

What do the screens show for `Cc1ccc2nc(-c3ccc(N)cc3)sc2c1`?
NPC1 promoter act: 0.32µM*; Rab9 promoter act: 0.22µM*; FLuc modulator: 0.11µM*; ELG1 genotoxic: inconclusive

How did CC1(C)CC(NC(=O)c2ccc3c(c2)OCO3)CC(C)(C)N1 do in these assays?
SMN2 splice enh: 10%; NPC1 promoter act: -6%; Rab9 promoter act: 11%; FLuc modulator: -2%; Luc counter: -4%; ELG1 genotoxic: 3%

What do the screens show for `Clc1ccc2c(c1)C1OCCC1C(c1ccco1)N2` (stereo not given)?
SMN2 splice enh: 13µM*; NPC1 promoter act: inconclusive; Rab9 promoter act: 4.5µM*; FLuc modulator: inconclusive; Luc counter: inconclusive; ELG1 genotoxic: inconclusive

Results for COc1ccc(C(=O)n2c(SC)nc3cc4c(cc32)OCCO4)cc1 ?
SMN2 splice enh: 9%; NPC1 promoter act: 17%; Rab9 promoter act: 29%; FLuc modulator: 19µM*; Luc counter: -1%; ELG1 genotoxic: inconclusive

How did COc1ccc(/C=N/NC(=O)c2nc(-c3ccccc3)cc(-c3ccccc3)n2)cc1OC do in these assays?
SMN2 splice enh: -37%; NPC1 promoter act: 3%; Rab9 promoter act: -3%; FLuc modulator: 2.4µM*; Luc counter: -6%; ELG1 genotoxic: -1%

How did Cc1cc(NC(=O)c2cc(-c3ccc(C)c(C)c3)nc3ccccc23)no1 do in these assays?
SMN2 splice enh: 5%; NPC1 promoter act: 1%; Rab9 promoter act: -1%; FLuc modulator: 4.8µM*; Luc counter: -9%; ELG1 genotoxic: -9%

Results for COc1ccccc1CC(=O)NNC(=O)c1ccco1 ?
NPC1 promoter act: -2%; Rab9 promoter act: 2%; FLuc modulator: 1%; ELG1 genotoxic: 1%

How did CC(C)(C)c1nc(SCC(=O)Nc2nc3c(s2)CCCC3)c2ccccc2n1 do in these assays?
SMN2 splice enh: 3.2µM*; NPC1 promoter act: -3%; Rab9 promoter act: 17%; FLuc modulator: 2%; Luc counter: -3%; ELG1 genotoxic: -6%

What do the screens show for `Cc1cc(C)n2nc(-c3ccc(Br)cc3)cc2n1`?
NPC1 promoter act: 3.5µM*; Rab9 promoter act: inconclusive; FLuc modulator: 2.7µM*; ELG1 genotoxic: inconclusive

Results for CS(=O)(=O)N1CCC2(CCCN(Cc3cc(C(F)(F)F)cc(C(F)(F)F)c3)C2)CC1 ?
SMN2 splice enh: -12%; Luc counter: -3%

Results for COC(=O)Cc1c(C)c2ccc(OCc3nn[nH]n3)c(C)c2oc1=O ?
SMN2 splice enh: 4%; NPC1 promoter act: -4%; Rab9 promoter act: -1%; FLuc modulator: inconclusive; Luc counter: 1%; ELG1 genotoxic: 3%

What do the screens show for `CC1CCN(CC(=O)N(C)c2c(N)n(Cc3ccccc3)c(=O)[nH]c2=O)CC1`?
NPC1 promoter act: -7%; Rab9 promoter act: -2%; FLuc modulator: 2%; ELG1 genotoxic: 1%

Results for Nc1c(C(=O)NCc2ccc3c(c2)OCO3)nnn1Cc1ccc(Br)cc1 ?
NPC1 promoter act: -1%; Rab9 promoter act: 6%; FLuc modulator: 2%; ELG1 genotoxic: 3%

What do the screens show for `O=C(NCc1ccc(Cl)cc1)C1CCCN1C(=O)Nc1ccc(F)cc1` (stereo not given)?
NPC1 promoter act: -2%; Rab9 promoter act: -9%; FLuc modulator: 2%; ELG1 genotoxic: 3%
